Compounds without any hit were thinned out: in the full panel of roughly 83,000, 20% have a hit.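 Assay: single dose, 48 h. Readout: percent growth (0 = no net growth; negative = cell death). Active: <10.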 Calls of active or inactive are those of the source.
test system: MDA-MB-468 breast; test: NCI-60 one-dose screen, 48 h (100 = growth as untreated, 0 = no growth, -100 = all killed); details: 10 µM unless noted

Compound	growth
Cc1cc(N2CCCCCC2)nc(N2CCN(CC(=O)Nc3ccc4c(ccn4Cc4ccccc4)c3)CC2)n1	17.4% (inactive)
CCN(CC)CCCNc1ccnc2cc3ccccc3cc12	75.9% (inactive)
Cc1cccc(NC(=O)c2sc3nc4c(cc3c2N)CN(Cc2ccccc2)CC4)c1C	24.4% (inactive)
COc1ccc(/C=C2\CCc3ccccc3C2=O)cc1	76.7% (inactive)
